Compound activity deposited in PubChem BioAssay by National Center for Advancing Translational Sciences (NCATS).
HCV inhibitor: qHTS Assay for Inhibitors of Hepatitis C Virus (HCV); Huh7.5.1 HCVcc-Cre infection, luciferase reporter, 44 h; 340,000 tested, 3.4% active; Potency, µM (titrated, usually from 41.8 µM), without a hit: at the top dose activity change, negative = inhibition, most hits filed as inhibitors; active = well fitted inhibition curve with a large enough effect; inconclusive = small, poorly fitted or top-dose-only effect, or another doubt; inactive = no such curve, though single readings can be large or run the other way
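Luciferase read-out (15 sec integration) after a 15 min room-temperature substrate step quantifies HCVcc-Cre infection. Cells, 1,000 per well, had compound added 4 h post-plating, then virus at ~0.5 moi, and were cultured 44 h.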
VACV mCherry inh: qHTS for Stage-Specific Inhibitors of Vaccinia Orthopoxvirus: mCherry Reporter Primary qHTS; Vaccinia virus mCherry reporter infection, fluorescence; Potency, µM (top dose mostly 36.5 µM), for inactives: at the top dose activity change, negative = inhibition, actives largely listed as inhibitors; 310,000 tested, 0.63% active; AID 720579, 2013; calls by dose curve; tested in A549 cells; also: nearly all actives have a fitted effect of over 35% in size
Vaccinia Venus: qHTS for Stage-Specific Inhibitors of Vaccinia Orthopoxvirus: Venus Reporter Primary qHTS; Vaccinia virus Venus reporter expression, fluorescence; 330,000 tested, 0.46% active; Potency, µM (titrated, usually from 36.5 µM), without a hit: top-dose activity change, negative = inhibition, most hits filed as inhibitors; calls by dose curve; tested in A549 cells; also: nearly all actives have a fitted effect of over 30% in size
Starred values were filed as active, the others as inactive; i = inactive; ? = inconclusive; . = no result shown; ! = not active in a repeat; [ ] = dose if it differs, or a comment. Sampled rows, rich in hits. Any-hit rate of the full collection: about 3.3%. % is scaled to controls: 0 for no effect and ±100 for the full control effect; potency is read from the fitted curve at half-maximal effect.

SMILES	HCV inhibitor	VACV mCherry inh	Vaccinia Venus
CCOC(=O)c1cccc(NC(=O)c2ccc3nc(Cc4ccccc4)oc3c2)c1	.	-20%	-21%
Cc1ccc(-c2csc(NC(=O)COC(=O)c3cccc(S(=O)(=O)N4CCOCC4)c3)n2)cc1	-7%	.	.
CN1CCc2c(c3ccccc3n2Cc2ccccc2)C1	-28%	28µM*!	13µM*!
Cc1ccc(N2CC(NC(=O)c3ccccc3C(F)(F)F)CC2=O)cc1C (stereo not drawn)	.	-12%[7.34 µM]	-11%[7.34 µM]
Cc1ccnc(NC(=O)c2cccc(S(=O)(=O)N3CCOCC3)c2)c1	-8%	i	-7%
O=C(NCC1CCC2(CCN(Cc3cnn(-c4ccc(F)cc4)c3)CC2)O1)c1ccccc1 (stereo not drawn)	.	i	-13%
Cc1cccc(NC(=O)CSc2nnnn2-c2ccc3c(c2)OCCO3)n1	-1%	-12%	1%
CC1CCc2c(sc3ncnc(NCc4cccnc4)c23)C1 (stereo not drawn)	25µM*	.	.
COc1ccccc1N(CC(=O)NCCSCc1ccccc1)S(=O)(=O)c1ccc(C)cc1	25µM*	?	?
O=C1N(Cc2cccc(Cl)c2)C[C@@H]2C[C@@H](c3cccc4ncccc34)N3CCC[C@@]123	11µM*	-18%	-14%
COc1cc(NC(=O)c2cccc(C)c2)ccc1NC(=O)c1cc2ccccc2o1	?	?	8.9µM*
Cc1ccc(S(=O)(=O)N2CC3(O)CN(C(=O)OC(C)C)N(C(=O)OC(C)C)CC3(OC(=O)NCC3CCCCC3)C2)cc1 (stereo not drawn)	.	i	?
CC(C)C(CCNC1CCN(C)CC1)c1ccc(Cl)cc1 (stereo not drawn)	1.4µM*	.	.
COc1ccc(C)cc1NS(=O)(=O)c1ccc(NC(=O)CN(c2cc([N+](=O)[O-])ccc2C)S(C)(=O)=O)cc1	10µM*	-30%	?
NC(=S)N=Nc1c(O)n(CC(=O)Nc2ccccc2)c2ccccc12	5%	.	.
Cc1ccc(-n2ncc(C(=O)NCCN3CCc4ccccc4C3)c2C2CCN(C(=O)OC(C)(C)C)CC2)cc1	.	-16%	-27%
CC(C)COc1ccc2[nH]c3c(c2c1)CCCC3=O	-24%	.	-5%
COc1ccc(CNc2ccccc2C(=O)NCc2ccccc2)cc1COc1ccc(NC(C)=O)cc1	.	-18%	-18%
Cc1cc(C)nc(N2CCN(c3nnnn3-c3ccccc3)CC2)n1	-4%	-2%	-5%
CCNC(=S)N=Nc1c(O)n(Cc2ccc(Cl)cc2)c2ccccc12	?	-16%	-14%
